# Reference: publication PMC11006913
# Positions count from the first letter of the chain named.
# What was measured:
# Assay in all cases: PBM; 200 nM protein, PBS
# Settings in all cases: dsDNA, one strand shown
# [1] = molecular target: T1, NKX2-6 (Homo sapiens, UniProt A6NCS4 118-204)
# T1 sequence: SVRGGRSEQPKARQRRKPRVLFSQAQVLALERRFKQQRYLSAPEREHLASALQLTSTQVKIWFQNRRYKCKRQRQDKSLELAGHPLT
# [2] = molecular target: VAX1 (Homo sapiens, UniProt Q5SQQ9 86-172)
# [3] = molecular target: T2, NKX2-6 (Homo sapiens, UniProt A6NCS4 118-204, F151L)
# T2 sequence: T1 sequence with F34L
# [4] = molecular target: VAX1 (Homo sapiens, UniProt Q5SQQ9 86-172, T142I)
# [5] = molecular target: VAX1 (Homo sapiens, UniProt Q5SQQ9 86-172, K157R)
# [6] = molecular target: ALX3 (Homo sapiens, UniProt O95076 139-225)
# [7] = molecular target: ALX3 (Homo sapiens, UniProt O95076 139-225, L168Q)
# Chain of ALX3 (Homo sapiens, UniProt O95076 139-225, L168Q) (O95076 139-225 L168Q): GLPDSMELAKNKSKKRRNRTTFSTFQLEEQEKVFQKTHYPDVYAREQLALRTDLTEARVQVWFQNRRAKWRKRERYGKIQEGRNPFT
# Chain of VAX1 (Homo sapiens, UniProt Q5SQQ9 86-172, K157R) (Q5SQQ9 86-172 K157R): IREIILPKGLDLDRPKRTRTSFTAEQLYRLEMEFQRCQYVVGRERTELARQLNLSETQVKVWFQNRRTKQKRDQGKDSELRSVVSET
# Chain of VAX1 (Homo sapiens, UniProt Q5SQQ9 86-172) (Q5SQQ9 86-172): as the sequence (Q5SQQ9 86-172 K157R) above, with R72K counted along it
# Chain of ALX3 (Homo sapiens, UniProt O95076 139-225) (O95076 139-225): as the sequence (O95076 139-225 L168Q) above, with Q30L counted along it
# Chain of VAX1 (Homo sapiens, UniProt Q5SQQ9 86-172, T142I) (Q5SQQ9 86-172 T142I): as the sequence (Q5SQQ9 86-172 K157R) above, with T57I, R72K counted along it
sequence,measurement,setting,value
CGCTTAAG,binding signal,[1],"12.2 upbm affinity estimate (log intensity, higher = more binding, comparable within an allelic series)"
same,binding signal,[2],"9.23 upbm affinity estimate (log intensity, higher = more binding, comparable within an allelic series)"
same,binding signal,[3],"9.9 upbm affinity estimate (log intensity, higher = more binding, comparable within an allelic series)"
same,binding signal,[4],"8.86 upbm affinity estimate (log intensity, higher = more binding, comparable within an allelic series)"
same,binding signal,[5],"9.02 upbm affinity estimate (log intensity, higher = more binding, comparable within an allelic series)"
ACTTACAT,binding signal,[1],"11.6 upbm affinity estimate (log intensity, higher = more binding, comparable within an allelic series)"
same,binding signal,[6],"8.97 upbm affinity estimate (log intensity, higher = more binding, comparable within an allelic series)"
same,binding signal,[7],"8.46 upbm affinity estimate (log intensity, higher = more binding, comparable within an allelic series)"
same,binding signal,[3],"9.95 upbm affinity estimate (log intensity, higher = more binding, comparable within an allelic series)"
AGCTGCAG,binding signal,[1],"9.32 upbm affinity estimate (log intensity, higher = more binding, comparable within an allelic series)"
same,binding signal,[3],"9.44 upbm affinity estimate (log intensity, higher = more binding, comparable within an allelic series)"
GTTAAGTA,binding signal,[1],"13.5 upbm affinity estimate (log intensity, higher = more binding, comparable within an allelic series)"
same,binding signal,[3],"10.8 upbm affinity estimate (log intensity, higher = more binding, comparable within an allelic series)"
GAAGAGCA,binding signal,[1],"11.4 upbm affinity estimate (log intensity, higher = more binding, comparable within an allelic series)"
same,binding signal,[3],"9.71 upbm affinity estimate (log intensity, higher = more binding, comparable within an allelic series)"
GGCACAGA,binding signal,[1],"9.3 upbm affinity estimate (log intensity, higher = more binding, comparable within an allelic series)"
same,binding signal,[3],"9.37 upbm affinity estimate (log intensity, higher = more binding, comparable within an allelic series)"
GCTAAGTA,binding signal,[1],"12.9 upbm affinity estimate (log intensity, higher = more binding, comparable within an allelic series)"
same,binding signal,[3],"10.4 upbm affinity estimate (log intensity, higher = more binding, comparable within an allelic series)"
CAGATCCC,binding signal,[1],"9.68 upbm affinity estimate (log intensity, higher = more binding, comparable within an allelic series)"
same,binding signal,[3],"9.49 upbm affinity estimate (log intensity, higher = more binding, comparable within an allelic series)"
CCGGCACC,binding signal,[1],"9.34 upbm affinity estimate (log intensity, higher = more binding, comparable within an allelic series)"
same,binding signal,[3],"9.34 upbm affinity estimate (log intensity, higher = more binding, comparable within an allelic series)"
TCAACTCA,binding signal,[1],"11.4 upbm affinity estimate (log intensity, higher = more binding, comparable within an allelic series)"
same,binding signal,[3],"9.78 upbm affinity estimate (log intensity, higher = more binding, comparable within an allelic series)"
CAGTCTGC,binding signal,[1],"9.37 upbm affinity estimate (log intensity, higher = more binding, comparable within an allelic series)"
same,binding signal,[3],"9.38 upbm affinity estimate (log intensity, higher = more binding, comparable within an allelic series)"
ACTTGACT,binding signal,[1],"12.4 upbm affinity estimate (log intensity, higher = more binding, comparable within an allelic series)"
same,binding signal,[3],"10.4 upbm affinity estimate (log intensity, higher = more binding, comparable within an allelic series)"
CAGCCGTC,binding signal,[1],"9.5 upbm affinity estimate (log intensity, higher = more binding, comparable within an allelic series)"
same,binding signal,[3],"9.26 upbm affinity estimate (log intensity, higher = more binding, comparable within an allelic series)"
ACCCAGGC,binding signal,[1],"8.77 upbm affinity estimate (log intensity, higher = more binding, comparable within an allelic series)"
same,binding signal,[3],"9.31 upbm affinity estimate (log intensity, higher = more binding, comparable within an allelic series)"
ACGGCCAG,binding signal,[1],"9.26 upbm affinity estimate (log intensity, higher = more binding, comparable within an allelic series)"
same,binding signal,[3],"9.26 upbm affinity estimate (log intensity, higher = more binding, comparable within an allelic series)"
GGGCGGCA,binding signal,[1],"9.62 upbm affinity estimate (log intensity, higher = more binding, comparable within an allelic series)"
same,binding signal,[3],"9.36 upbm affinity estimate (log intensity, higher = more binding, comparable within an allelic series)"
CCGTAGCA,binding signal,[1],"9.41 upbm affinity estimate (log intensity, higher = more binding, comparable within an allelic series)"
same,binding signal,[3],"9.46 upbm affinity estimate (log intensity, higher = more binding, comparable within an allelic series)"
GTTGATGA,binding signal,[1],"10.9 upbm affinity estimate (log intensity, higher = more binding, comparable within an allelic series)"
same,binding signal,[3],"9.75 upbm affinity estimate (log intensity, higher = more binding, comparable within an allelic series)"
AAACACTA,binding signal,[1],"11.5 upbm affinity estimate (log intensity, higher = more binding, comparable within an allelic series)"
same,binding signal,[3],"9.97 upbm affinity estimate (log intensity, higher = more binding, comparable within an allelic series)"
ACACCCGT,binding signal,[1],"8.98 upbm affinity estimate (log intensity, higher = more binding, comparable within an allelic series)"
same,binding signal,[3],"9.33 upbm affinity estimate (log intensity, higher = more binding, comparable within an allelic series)"
GGCGTTAC,binding signal,[1],"9.36 upbm affinity estimate (log intensity, higher = more binding, comparable within an allelic series)"
same,binding signal,[3],"9.53 upbm affinity estimate (log intensity, higher = more binding, comparable within an allelic series)"
CACACGGA,binding signal,[1],"9.29 upbm affinity estimate (log intensity, higher = more binding, comparable within an allelic series)"
same,binding signal,[3],"9.43 upbm affinity estimate (log intensity, higher = more binding, comparable within an allelic series)"
CCCAGCAG,binding signal,[1],"9.19 upbm affinity estimate (log intensity, higher = more binding, comparable within an allelic series)"
same,binding signal,[3],"9.49 upbm affinity estimate (log intensity, higher = more binding, comparable within an allelic series)"
AGACGCTG,binding signal,[1],"9.21 upbm affinity estimate (log intensity, higher = more binding, comparable within an allelic series)"
same,binding signal,[3],"9.48 upbm affinity estimate (log intensity, higher = more binding, comparable within an allelic series)"
AGTATGTA,binding signal,[1],"11.6 upbm affinity estimate (log intensity, higher = more binding, comparable within an allelic series)"
same,binding signal,[3],"9.91 upbm affinity estimate (log intensity, higher = more binding, comparable within an allelic series)"
CAGCTCAG,binding signal,[1],"9.47 upbm affinity estimate (log intensity, higher = more binding, comparable within an allelic series)"
same,binding signal,[3],"9.39 upbm affinity estimate (log intensity, higher = more binding, comparable within an allelic series)"
AACCGGAG,binding signal,[1],"9.55 upbm affinity estimate (log intensity, higher = more binding, comparable within an allelic series)"
same,binding signal,[3],"9.32 upbm affinity estimate (log intensity, higher = more binding, comparable within an allelic series)"
CCTTAAGA,binding signal,[1],"12.4 upbm affinity estimate (log intensity, higher = more binding, comparable within an allelic series)"
same,binding signal,[3],"10.1 upbm affinity estimate (log intensity, higher = more binding, comparable within an allelic series)"
CCGTTGGC,binding signal,[1],"9.2 upbm affinity estimate (log intensity, higher = more binding, comparable within an allelic series)"
same,binding signal,[3],"9.41 upbm affinity estimate (log intensity, higher = more binding, comparable within an allelic series)"
CCCGGAAA,binding signal,[1],"9.48 upbm affinity estimate (log intensity, higher = more binding, comparable within an allelic series)"
same,binding signal,[3],"9.48 upbm affinity estimate (log intensity, higher = more binding, comparable within an allelic series)"
CAGGCACA,binding signal,[1],"9.47 upbm affinity estimate (log intensity, higher = more binding, comparable within an allelic series)"
same,binding signal,[3],"9.38 upbm affinity estimate (log intensity, higher = more binding, comparable within an allelic series)"
